MPTP inh – inhibitors of mitochondrial permeability transition pore | isolated mouse mitochondria, Ca2+ swelling absorbance, 30 min | inhibition, % at 10 µM | 360,000 compounds, 1.4% hits | AID 602449;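 active = inhibition of 50% or more, scaled per plate between neutral and stimulator controls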;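 note: 0% = DMSO wells given calcium and 100% = 1 mM EGTA wells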
Beta apoptosis – beta cell apoptosis inhibition | AID 435005 | INS-1E cytokine-induced death, ATP luminescence, 48 h; percent of positive-control rescue, neutral wells zero | protection from apoptosis, % (no concentration beside the values) | 300,000 compounds, 0.8% hits;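 active = Every replicate reaches about 75%, or at least half do and their mean reaches it too, limit read from the data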;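 note: 0% = cytokine-treated negative control wells and 100% = positive control rescue; higher means more ATP so stronger rescue from cytokine killing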
Mdm2 MdmX PPI – human Mdm2/MdmX binding inhibition; O15151+Q00987; SaOS-2 split-luciferase Mdm2/MdmX complementation, luminescence; inhibition, % at 8 µM; 330,000 compounds, 3% hits; AID 485346;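 active = inhibition of at least 50% at 8 µM in the primary screen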
Target sequence (O15151 whole entry, looked up): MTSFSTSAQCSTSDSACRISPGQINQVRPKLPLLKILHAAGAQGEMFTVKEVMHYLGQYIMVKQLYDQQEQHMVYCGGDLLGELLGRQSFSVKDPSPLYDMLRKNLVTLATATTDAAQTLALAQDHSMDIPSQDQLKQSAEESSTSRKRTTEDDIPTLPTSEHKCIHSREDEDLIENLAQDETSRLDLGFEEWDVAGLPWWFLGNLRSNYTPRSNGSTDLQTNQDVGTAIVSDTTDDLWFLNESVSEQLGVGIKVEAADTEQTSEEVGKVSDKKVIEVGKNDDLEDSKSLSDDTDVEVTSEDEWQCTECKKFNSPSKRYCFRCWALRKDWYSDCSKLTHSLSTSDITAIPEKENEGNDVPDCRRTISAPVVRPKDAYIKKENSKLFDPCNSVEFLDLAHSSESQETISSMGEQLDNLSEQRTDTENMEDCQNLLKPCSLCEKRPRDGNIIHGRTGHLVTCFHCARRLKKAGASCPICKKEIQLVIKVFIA
Target sequence (Q00987 whole entry, looked up): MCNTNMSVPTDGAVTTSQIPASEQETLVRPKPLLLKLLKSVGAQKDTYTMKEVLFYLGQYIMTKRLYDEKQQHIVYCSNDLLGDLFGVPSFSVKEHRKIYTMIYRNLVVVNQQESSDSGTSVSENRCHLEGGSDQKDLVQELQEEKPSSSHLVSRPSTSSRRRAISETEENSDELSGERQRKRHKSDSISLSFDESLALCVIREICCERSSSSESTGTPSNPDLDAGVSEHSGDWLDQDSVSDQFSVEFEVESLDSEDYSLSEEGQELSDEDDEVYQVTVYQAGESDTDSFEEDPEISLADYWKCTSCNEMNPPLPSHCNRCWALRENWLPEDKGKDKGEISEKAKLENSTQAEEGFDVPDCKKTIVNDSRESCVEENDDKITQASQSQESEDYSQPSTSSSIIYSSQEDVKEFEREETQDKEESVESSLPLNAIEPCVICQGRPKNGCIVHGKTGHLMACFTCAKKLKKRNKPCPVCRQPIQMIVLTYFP
CSC inhib – cancer stem cell inhibition; inhibition, % at 7.5 µM; 300,000 compounds, 1.1% hits; cancer stem cell-like cells viability, luminescence; in the data active = inhibition above about 75%; tested in HMLE shEcad cells
GRIN3A LBD mod – modulators (binders) of human NR3A ligand-binding domain; NR3A LBD differential scanning fluorimetry, Tm shift; 0% = protein alone, 100% = glycine-bound protein; Tm shift relative to glycine control, % at 25 µM; 340,000 compounds, 2.5% hits; AID 1259313;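 active = melting temperature shift of at least 10% of the positive control shift, at one fixed dose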
Gli-Sufu antag – blocks Gli-Sufu signaling in a luciferase reporter; Sufu-KO-LIGHT fibroblasts, Gli luciferase reporter luminescence; 340,000 compounds, 0.74% hits; inhibition, % at 5 µM; AID 588413;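 active = inhibition above about 55%, limit read from the data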;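 note: 0% = DMSO-treated cells and 100% = wells with medium but no cells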
* marks the source's active call; other numbers are inactive results; . = no result given. Only some compounds are listed: those with a hit (about 6.6% of all), similar ones and a draw of the others.

SMILES	MPTP inh	Beta apoptosis	Mdm2 MdmX PPI	CSC inhib	GRIN3A LBD mod	Gli-Sufu antag
CC(C)(C)c1ccc(CSc2nnc(-c3ccccn3)n2Cc2ccco2)cc1	-0.6	9.7	2.7	51.8	20.0*	2.6
Cc1nn(-c2ccccc2)c(/N=C/c2ccccc2O)c1-c1ccccc1	6.0	-1.8	-16.3	-4.3	14.4*	-55.1
O=C1c2ccccc2C(c2nnnn2C2CCCCC2)N1CCc1ccc(O)cc1 (stereo unspecified)	-2.4	.	.	.	.	.
Nc1nonc1-n1nnc(C(=O)N/N=C/c2cccc(Cl)c2)c1CSc1ccc(Cl)cc1	2.5	-5.3	-6.0	1.6	33.2*	-2.4
COc1cccc(NC(=O)c2cccs2)c1	-1.2	-1.0	-22.5	4.2	25.5*	-19.9
Cc1ccc(C(=O)/C=C\C(=O)c2ccc(C)cc2)cc1	-0.4	-5.8	.	9.6	2.2	-4.5
Cc1ccnc(NC(=O)CNC(=O)Cc2cccc3ccccc23)c1	-0.6	-6.5	15.2	-4.5	-3.1	16.6
Cc1ccc(C(=O)/C=C/c2c[nH]c3ccccc23)cc1	6.7	5.7	-75.4	27.4	28.3*	-13.1
Cc1cc(=O)oc2cc(NC(=O)CC3(CC(=O)O)CCCC3)ccc12	0.9	-3.7	-39.7	2.4	-2.1	-13.1
Cc1nc(-c2ccccc2)nc2[nH]ccc(=O)c12	0.4	-3.7	-21.2	0.3	10.0*	-36.0
Cc1ccc2nc(-c3ccc(SCC(=O)N4CCc5ccccc54)nc3)[nH]c2c1	3.9	14.3	-53.4	-6.6	22.7*	-48.0
O=C(NC(NC(=S)Nc1ccccc1C(=O)O)C(Cl)(Cl)Cl)c1cccc([N+](=O)[O-])c1 (stereo unspecified)	5.5	1.7	-24.4	3.7	15.8*	4.3
CN(C)C(=O)CN1C(=O)NC(c2ccccc2)(c2ccccc2)C1=O	-1.2	-4.5	16.4	-2.0	1.6	17.1
Cc1cccc(NCc2nc3ccccc3n2C)c1	0.0	1.0	-51.7	3.2	-4.3	-50.0
CC(=O)Nc1ccc(S(=O)(=O)Nc2nc3ccccc3nc2Nc2ccc(O)cc2)cc1	1.2	4.2	41.2	-4.5	17.1*	1.5
CCCCCCSc1cc(-c2nc3cnccn3c2NCCCC)ccc1OC	1.9	-5.7	7.2	104.8*	0.8	-10.1
Cc1cc(Br)cc(C)c1OCC(=O)NNC(=O)c1cccs1	-0.1	-3.4	17.8	-10.8	13.1*	-6.4
COc1cc(/C=N/NC(=O)CC2(C)OCCO2)cc(Br)c1O	1.6	-1.0	3.0	-5.8	37.4*	-1.7
Cc1nc2ccccc2c(=O)n1/N=C/c1ccc2ccccc2c1O	1.7	115.3*	37.5	20.2	-10.0	6.8
CCN(CC)C(=O)c1ccc2c(c1[N+](=O)[O-])C(=O)c1ccccc1C2=O	.	.	-41.6	-3.6	.	.
CCC1CCCCN1CCNS(=O)(=O)c1ccc2c(c1)oc(=O)n2C (stereo unspecified)	-0.4	1.4	28.6	-12.7	14.1*	6.5
O=C(NC1CCOC1=O)OCc1ccccc1 (stereo unspecified)	0.7	.	.	.	.	.
Cc1ccc(/C=C2\SC(=S)N(CCCC(=O)Nc3nccs3)C2=O)cc1	2.3	-16.6	31.9	18.0	10.5*	12.5
O=C1CCCCCCC(=O)[C@H](O)C[C@H](c2ccccc2)O1	0.5	.	.	.	.	.
CCOc1ccc(Br)cc1S(=O)(=O)Nc1ccc(C(=O)OCC(=O)N(C)c2ccccc2)cc1	-11.2	6.9	0.0	-0.1	-1.1	5.7
SMILES	MPTP inh	Beta apoptosis	Mdm2 MdmX PPI	CSC inhib	GRIN3A LBD mod	Gli-Sufu antag
COc1ccc(CCN(C(=S)Nc2ccccc2)C2CC(=O)N(c3ccccc3)C2=O)cc1 (stereo unspecified)	1.3	-0.2	26.3	3.0	16.8*	-0.5
N#CCCN(Cc1cccnc1)S(=O)(=O)c1ccc(S(=O)(=O)NC2CCCCC2)cc1	0.7	1.5	-1.7	-6.1	13.7*	5.1
NC(=O)CSc1nc2ccccc2nc1SCC(N)=O	1.5	-2.4	-28.5	-19.2	1.0	.
Cc1ccccc1OCC(=O)NC(=S)Nc1cccc2cc(O)ccc12	2.9	-3.4	16.6	7.4	19.5*	0.0
COCCCC1CCN(C(=O)C2CCC(=O)N(CC3CCCCC3)C2)CC1 (stereo unspecified)	-0.3	-0.5	19.8	-16.2	-1.1	-0.9
Cc1ccc(N2C(=O)CC(N(CCc3ccccc3)C(=S)Nc3ccc(N(C)C)cc3)C2=O)cc1 (stereo unspecified)	0.0	3.1	19.0	94.5*	5.9	-4.5
CCOc1cc(/C=N/NC(=O)c2nnn(-c3nonc3N)c2C)ccc1OCc1cccc(F)c1	0.0	7.1	29.4	-4.8	26.0*	2.9
CCOc1ccc(C(=O)CC(=O)C(=O)NCCc2ccc(OC)c(OC)c2)cc1	-26.7	0.6	-4.6	1.8	24.5*	-13.7
O=C(O)/C(CC(=O)c1ccc(Cl)cc1)=N/Nc1ccc([N+](=O)[O-])cc1[N+](=O)[O-]	3.2	8.3	7.7	10.5	21.1*	-2.6
NS(=O)(=O)c1ccc(Nc2nc(-c3ccc4ccccc4c3)cs2)cc1	0.6	0.8	7.6	23.7	24.6*	12.2
CCC(C)NC(=O)C1(N2C(=O)c3ccccc3C2=O)CCCC1 (stereo unspecified)	0.0	.	.	.	-0.9	3.0
COc1ccccc1Cn1c(/C=C/c2ccccc2)nc2ccccc21	5.7	15.2	-100.4	5.4	11.2*	-48.6
COc1ccc(/C=C/C(=O)c2ccoc2)cc1	-1.4	0.3	-24.0	12.8	-0.3	2.8
CC(C)(C)NS(=O)(=O)c1ccc(NC(=S)NC(=O)C2CC2)cc1	-0.6	-0.4	0.8	7.6	-0.6	18.1
COc1ccc([C@H]2CC(=O)C=C(c3ccc(Br)c4ccccc34)C2)cc1	0.1	-2.0	21.6	.	2.7	2.8
CC(O)CNc1nc2ccccc2n1CC(=O)NCCc1ccc(Cl)cc1 (stereo unspecified)	-5.0	-7.4	12.6	-13.7	0.1	-6.9
C/C(=N\N1C(=O)c2ccccc2NC1c1ccco1)c1ccccc1O (stereo unspecified)	0.6	99.1*	-13.0	-5.3	-1.3	10.5
O=C(Nc1nc2ccccc2[nH]1)c1cccs1	-0.5	8.7	-79.7	2.8	0.2	-54.6
COc1ccc(C2CC(c3ccc4ccccc4c3OC(C)=O)=NN2C(C)=O)cc1 (stereo unspecified)	27.7	95.6*	-50.8	29.8	1.2	20.3
CCC(/C=N/NC(=O)C(N)=O)CC	-1.0	-5.1	13.7	-9.1	-1.3	-3.0
O=C1/C(=C/c2ccco2)CCc2ccccc21	3.9	-3.6	-24.4	-21.8	14.4*	-8.1
Cc1ccccc1OCC(=O)OCC(=O)NCc1cccs1	1.4	-1.3	11.7	-11.6	-1.2	-0.6
Cc1ccc(SCc2c(C(=O)N/N=C/c3ccc4c(c3)OCO4)nnn2-c2nonc2N)cc1	-1.7	-2.2	33.5	-5.2	30.8*	-8.0
Cc1cc(-c2ccccc2)n(-c2cc(N/N=C/c3ccccc3O)ncn2)n1	3.5	77.3*	.	105.1*	3.9	12.8
